{"source": "PubChem BioAssay AID504465", "about": "(National Center for Advancing Translational Sciences (NCATS), 2011)", "note": "Screen size: about 2,100 compounds; about 210 (10%) were called active. About 53% were inconclusive and are not listed. Some of the results follow. Unmarked numbers belong to inactive results. The call rests on the fitted dose curve; in most records, active means well fitted inhibition curve with a large enough effect; inconclusive means small, poorly fitted or top-dose-only effect, or effect the other way; inactive means no such curve, though single readings can be large or run the other way. Potency means the concentration at half of the fitted maximal effect.", "data": [{"assay": "IN Cell qHTS Assay for Inhibitors of the mTORC1 Signaling Pathway in MEF (Tsc2-/-, p53-/-) Cells: Sytravon; further: nearly all actives have a fitted effect of over 60% in size", "conditions": "phospho-rpS6 immunofluorescence, 24 h; series mostly up to 38.3 µM; activity, negative = inhibition: at the top concentration", "source_text": "NIH Molecular Libraries Probe Production Centers Network [MLPCN] NIH Chemical Genomics Center [NCGC] MLPCN Grant: NS059428-01 Assay Submitter (PI): Blenis, John; Hoffman, Greg; Harvard University NCGC Assay Overview: Thee mammalian target of rapamycin (mTOR) is an intracellular serine/threonine kinase Aberrant regulation of mTOR signaling plays a causative role in a number of human diseases, including cancer, benign tumors such as lymphangioleiomyomatosis (LAM) and Tuberous Sclerosis Complex (TSC), and metabolic diseases such as diabetes and obesity. This project aims to identify inhibitors of ribosomal protein S6 (rpS6) phosphorylation. The phosphorylation of rpS6 is a key event downstream of mTOR activation. The assay uses a phospho-specific antibody of phospho-rpS6 to detect inhibitors of mTOR activation. Mutations in the Tsc1 and Tsc2 genes are the underlying genetic lesions responsible for TSC, causing constitutive activation of the mTORC1 pathway and leading to profound effects on cell metabolism. Aberrant metabolism in cancer has recently received significant attention as a target to develop therapeutic agents in the treatment of cancer1. As Tsc2-/- cells have lost the ability to respond to energy and growth factor deprivation, these cells are unable to properly down regulate cellular biosynthetic processes in response to metabolic stress, and are thus extremely sensitive to glucose deprivation-induced death.2 A central goal of this project is to explore the unique cell survival and metabolic properties of cells with Tsc1 or Tsc2 by screening for compounds that selectively target the Tsc2-/- MEFs by screening both Tsc2-/- and WT MEF cell lines. We hope to better understand these aspects of TSC physiology in order to exploit them for therapeutic benefit.\nNCGC IN Cell Assay Protocol: For quantitative high throughput analysis of mTORC1 signaling, we developed a cell-based assay for immuno-fluorescence based detection of rpS6 phosphorylation on the Acumen Explorer that will be used a platform for the primary small molecule screen. Mouse embryonic fibroblasts (MEFs) are cultured in 1536-well plates using DMEM + 10% FBS. Twenty-four hrs after plating, test compounds (solubilized in DMSO) are delivered and incubated with the cells for 24 hrs at 37 degree Celsius. Following the incubation, media with compound is aspirated and the cells are fixed in 4% paraformaldehyde (PFA) containing PBS + 0.2% TX-100. Next, PFA is aspirated, cells are washed two times with PBS plus 0.2% TX-100 and the cells are blocked for 1 hr at room temperature (blocking buffer: LiCOR Blocking Buffer plus 0.2% TX-100). This is followed by aspiration and staining with Alexa-488 conjugated-phospho-rpS6 Ser235/236 antibody for 2 hours at room temperature (Cell Signaling Technology # 4803, 1:50 dilution in blocking buffer). Cells are washed two times with PBS plus 0.2% TX-100, and stained with 10 uM propidium iodide (PI) for 20-25 minutes for cell number measurement (1:500 dilution of Hoescht staining is also added for IN Cell imaging). Active wells which are selected (based on Acumen results) are imaged on the IN Cell 1000 (GE Healthcare) using the D360/40X and HQ480/40X excitation filters for the Hoechst and Alexa-488 cytoplasmic stains, respectively. The fluorescence emission filters used were HQ460/40M and HQ535/50M for the Hoechst and Alexa-488 cytoplasmic stains, respectively. The normalized phospho-S6 staining is calculated as the ratio of […] for the single concentration rapamycin control (7.5 nM) and DMSO columns. […] Inhibition of the pathway is defined based on the normalized phospho-S6 intensity in rapamycin treated cells. Each treatment is reported as the % positive cells in the well, where thresholds are defined by selecting wells with the highest and lowest signal and differentiating between the % non-active and % active populations. […]", "units": {"activity, negative = inhibition": "%"}, "values": [{"smiles": "COc1ccccc1NC(=O)C1=C(C)Nc2nc(-c3ccco3)nn2C1c1cccc(C)c1", "note": "(stereo unspecified)", "activity, negative = inhibition": -49.1}, {"smiles": "Cc1ccc2occ(CC(=O)Nc3ccc(Cl)c(C(F)(F)F)c3)c2c1", "Potency": "13.1 µM (active)"}, {"smiles": "CCOc1ccc(NC(=O)Cn2c(=O)n(CCCCCC(=O)NCc3ccccc3)c(=O)c3sccc32)cc1", "activity, negative = inhibition": -82.5}, {"smiles": "Cc1cc(C)c2c(CC(=O)N(Cc3ccc(N(C)C)cc3)Cc3ccco3)coc2c1", "Potency": "6.56 µM (active)"}, {"smiles": "O=S(=O)(c1ccccc1)c1nc(-c2cccc(Cl)c2)oc1N1CCOCC1", "Potency": "9.27 µM (active)"}, {"smiles": "COc1cc(NC(=O)Cn2ccc3ccccc3c2=O)cc(OC)c1OC", "activity, negative = inhibition": -20.1}, {"smiles": "Cc1cccc(N2CCN(C(=O)Cn3nc(Cc4cccnc4)c4ccccc4c3=O)CC2)c1C", "activity, negative = inhibition": -14.4}, {"smiles": "COc1cccc(NC(=O)C2CCC(CNS(=O)(=O)c3csc(C(N)=O)c3)CC2)c1", "note": "(stereo unspecified)", "activity, negative = inhibition": 1.3}, {"smiles": "COc1ccc(-n2ncc(C(=O)N3CCN(C4CCCCC4)CC3)c2C2CCN(C(=O)OC(C)(C)C)CC2)cc1", "activity, negative = inhibition": 1.08}, {"smiles": "COc1ccccc1NC(=O)c1c(NCc2ccc(C)o2)sc2c1CCC(C)C2", "note": "(stereo unspecified)", "activity, negative = inhibition": 0}, {"smiles": "COC(=O)c1c(-c2ccc(Cl)cc2)noc1N1CCN(c2cccc(C(F)(F)F)c2)CC1", "activity, negative = inhibition": 14.6}, {"smiles": "CSc1ccc(CCNC(=O)C(C)n2nc(C)c3sc4ccccc4c3c2=O)cc1", "note": "(stereo unspecified)", "Potency": "1.17 µM (active)"}, {"smiles": "CCOc1ccc(NC(=O)c2nc(S(=O)(=O)Cc3ccccc3F)ncc2Cl)cc1", "Potency": "3.69 µM (active)"}, {"smiles": "O=C(Nc1ccc(F)c(Cl)c1)c1cc(S(=O)(=O)N2CCc3ccccc3C2)ccc1F", "activity, negative = inhibition": 6.25}, {"smiles": "CCOC(=O)c1ccc(N2C(=O)c3n[nH]c(-c4cccs4)c3C2c2cccc(F)c2)cc1", "note": "(stereo unspecified)", "Potency": "13.1 µM (active)"}, {"smiles": "O=C(NCC1CCN(Cc2cccc(Cl)c2)CC1)Nc1ccc(F)c(Cl)c1", "activity, negative = inhibition": -100}, {"smiles": "CCCN(CCC)CCCNC(=O)c1cc2c(-c3ccc(OC)c(OC)c3)nn(C)c2s1", "Potency": "16.5 µM (active)"}, {"smiles": "Cc1ccc(C)c(NC(=O)c2nc(S(=O)(=O)Cc3ccc(F)cc3)ncc2Cl)c1", "Potency": "3.29 µM (active)"}, {"smiles": "Cc1ccc(C(=O)Nc2c(C(=O)NCc3ccc(Cl)cc3)sc3nc(C)cc(C)c23)cc1", "Potency": "11.7 µM (active)"}, {"smiles": "O=c1ccc(-c2ccccc2)nn1Cc1ccc(F)cc1Cl", "activity, negative = inhibition": -5.19}, {"smiles": "COC(=O)c1cc(C)nc2c1c(=O)nc(SCc1ccccc1Cl)n2C1CC1", "activity, negative = inhibition": -23.4}, {"smiles": "COc1cc(C(=O)CC2(O)C(=O)N(Cc3ccccc3Cl)c3ccccc32)cc(OC)c1OC", "note": "(stereo unspecified)", "Potency": "0.147 µM (active)"}, {"smiles": "O=C(Cn1cc(SCc2ccc(Cl)cc2)c2ccccc21)N1CCCC1", "activity, negative = inhibition": -8.71}, {"smiles": "CCCCN1C(=O)C(O)(c2c(C)[nH]c3ccccc23)c2ccccc21", "note": "(stereo unspecified)", "activity, negative = inhibition": -20}, {"smiles": "Cc1ccc(Cl)cc1N1CCN(C(=O)c2ccc3c(c2)N(Cc2ccc(F)cc2)CCS3)CC1", "activity, negative = inhibition": -18.8}, {"smiles": "O=C1C(Nc2ccccc2)=CC(c2ccc(Br)cc2)N1c1ccccc1", "note": "(stereo unspecified)", "activity, negative = inhibition": -8.7}, {"smiles": "CCCC(=O)C1=C(c2ccc(C)cc2)N(C(=O)CCC)n2cnnc2S1", "activity, negative = inhibition": -8.15}, {"smiles": "COc1ccc(CCNC(=O)CCc2cn(Cc3ccc(F)cc3)c3ccccc23)cc1OC", "activity, negative = inhibition": -22.2}, {"smiles": "COc1ccccc1N1CCN(C(=O)c2ccc3c(c2)CCN3S(=O)(=O)c2ccccc2)CC1", "activity, negative = inhibition": -4.71}, {"smiles": "CCOc1ccc(-c2nonc2NC(=O)c2oc3ccc(CC)cc3c2C)cc1", "activity, negative = inhibition": 0.616}, {"smiles": "CC1CCCN(CCCNC(=O)c2ccc3c(c2)N(Cc2cccc(Cl)c2)C(=O)c2ccccc2S3(=O)=O)C1", "note": "(stereo unspecified)", "activity, negative = inhibition": 0}, {"smiles": "COc1cc(C(=O)Nc2cc(C)c(O)c(-c3nc4ccccc4s3)c2)cc(OC)c1OC", "activity, negative = inhibition": -76.9}, {"smiles": "CCc1ccccc1NC(=O)CCNS(=O)(=O)c1ccc2c(c1)CCN2C(=O)C1CC1", "activity, negative = inhibition": 3.7}, {"smiles": "O=C(NCC1CCN(Cc2ccccc2F)CC1)Nc1ccc(F)c(Cl)c1", "activity, negative = inhibition": -11.3}, {"smiles": "COc1ccc(Nc2c3c(nc4ccc(NC(=O)/C=C/c5cc(OC)c(OC)c(OC)c5)cc24)CCCC3)cc1OC", "Potency": "1.47 µM (active)"}, {"smiles": "Cc1ccc(CN2CCC(CNC(=O)Nc3ccc(Cl)cc3)C2)cc1", "note": "(stereo unspecified)", "activity, negative = inhibition": -64.5}, {"smiles": "COc1ccccc1CNC(=O)CCc1c(C)c2ccc(OC)c(C)c2oc1=O", "Potency": "1.47 µM (active)"}, {"smiles": "O=C(NCCCc1nc2ccccc2n1Cc1ccccc1F)c1ccco1", "activity, negative = inhibition": -18.6}, {"smiles": "O=C(NCCc1ccc(F)cc1)C(=O)NCC(c1cccs1)S(=O)(=O)c1ccc(Cl)cc1", "note": "(stereo unspecified)", "activity, negative = inhibition": -25.5}, {"smiles": "Cc1cc(C)cc(NS(=O)(=O)c2ccc(-c3cc(C)no3)s2)c1", "activity, negative = inhibition": 1.3}, {"smiles": "COc1ccc(N(Cc2ccccc2)C(=O)c2nc(S(C)(=O)=O)ncc2Cl)cc1", "Potency": "2.33 µM (active)"}, {"smiles": "Cc1ccc2[nH]cc(C(c3ccccc3)c3ccc(Cl)s3)c2c1", "note": "(stereo unspecified)", "activity, negative = inhibition": 11.2}, {"smiles": "CC(NC(=O)c1c2c(nc3ccccc13)C(=O)N(C1CCCCC1)C2)c1ccccc1", "note": "(stereo unspecified)", "activity, negative = inhibition": -0.206}, {"smiles": "Cc1sc2ncn(CC(=O)N3CCN(c4ccc(Cl)cc4)CC3)c(=O)c2c1S(=O)(=O)N1CCN(c2ncccn2)CC1", "activity, negative = inhibition": 19.3}, {"smiles": "COc1ccc(N2CC(c3nc(-c4cc(OC)c(OC)c(OC)c4)no3)CC2=O)cc1Cl", "note": "(stereo unspecified)", "activity, negative = inhibition": -1.67}, {"smiles": "COc1ccc(OC)c(NC(=O)c2c(NCc3ccc(C)o3)sc3c2CCC(C)C3)c1", "note": "(stereo unspecified)", "activity, negative = inhibition": 0}]}]}
